A selection: hits, their analogues and other compounds. The true share with any hit is near 13%.
USP17 block: blocks human USP17 ubiquitin-rhodamine cleavage | hit rate 6.5% among 47,000 | inhibition, % at 50 µM | purified USP17, Ub-rhodamine cleavage fluorescence, 3 h | AID 1645855
USP30 block: inhibitors of human USP30 deubiquitinase; purified USP30, Ub-rhodamine cleavage fluorescence; inhibition, % at 25 µM; Q70CQ3; hit rate 5.3% among 47,000
USP8 block: blocks human USP8 ubiquitin-rhodamine cleavage; hit rate 4.2% among 47,000; inhibition, % at 20 µM; P40818; purified USP8, Ub-rhodamine cleavage fluorescence, 30 min
UCHL1 block: inhibitors of human UCHL1 deubiquitinase | hit rate 0.2% among 47,000 | purified UCHL1, Ub-rhodamine cleavage fluorescence | inhibition, % at 20 µM | P09936
USP7 inh: inhibitors of human USP7 deubiquitinase. inhibition, % at 20 µM. purified USP7, Ub-rhodamine cleavage fluorescence. hit rate 0.3% among 47,000. Q93009
Target sequence (Q93009 whole entry, looked up): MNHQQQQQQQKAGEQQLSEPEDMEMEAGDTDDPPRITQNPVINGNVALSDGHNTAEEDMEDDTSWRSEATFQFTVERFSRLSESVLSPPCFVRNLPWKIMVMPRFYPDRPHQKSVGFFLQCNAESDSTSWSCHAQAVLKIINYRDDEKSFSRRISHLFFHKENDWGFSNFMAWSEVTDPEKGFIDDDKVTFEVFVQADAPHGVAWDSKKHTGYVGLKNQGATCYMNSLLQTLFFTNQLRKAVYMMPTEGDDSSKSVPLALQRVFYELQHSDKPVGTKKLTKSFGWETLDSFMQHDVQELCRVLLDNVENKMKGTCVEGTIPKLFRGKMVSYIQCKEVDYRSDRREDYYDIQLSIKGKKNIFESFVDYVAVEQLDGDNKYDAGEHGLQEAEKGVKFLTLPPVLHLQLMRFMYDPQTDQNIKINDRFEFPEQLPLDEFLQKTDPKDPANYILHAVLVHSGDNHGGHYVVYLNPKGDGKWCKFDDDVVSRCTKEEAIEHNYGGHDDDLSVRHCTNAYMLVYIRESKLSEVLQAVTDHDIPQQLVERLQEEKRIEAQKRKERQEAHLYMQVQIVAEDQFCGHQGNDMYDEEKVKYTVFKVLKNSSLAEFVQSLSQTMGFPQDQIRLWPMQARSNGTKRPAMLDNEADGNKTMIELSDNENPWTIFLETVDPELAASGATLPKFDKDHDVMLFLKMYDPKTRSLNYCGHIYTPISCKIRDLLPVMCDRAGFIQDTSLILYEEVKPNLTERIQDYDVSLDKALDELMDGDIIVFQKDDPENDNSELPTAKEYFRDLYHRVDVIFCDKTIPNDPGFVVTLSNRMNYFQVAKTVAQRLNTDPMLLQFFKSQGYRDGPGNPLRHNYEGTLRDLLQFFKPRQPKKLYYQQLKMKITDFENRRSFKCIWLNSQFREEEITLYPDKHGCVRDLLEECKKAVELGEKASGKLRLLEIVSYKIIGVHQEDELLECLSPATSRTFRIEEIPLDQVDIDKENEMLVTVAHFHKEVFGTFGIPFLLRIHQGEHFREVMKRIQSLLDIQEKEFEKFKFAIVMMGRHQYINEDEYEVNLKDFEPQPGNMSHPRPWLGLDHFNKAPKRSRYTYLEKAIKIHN
USP10 inh: inhibitors of human USP10 deubiquitinase. Q14694. purified USP10, Ub-rhodamine fluorescence, 60 min. inhibition, % at 20 µM. hit rate 1.1% among 47,000
A number is an active result. No stated cut-off is given here; in the data, active means inhibition above about 30%; inactive means the rest.

How did Cc1nc2ccccc2c(=O)n1Cc1ccc(-c2ccccc2)cc1 do in these assays?
USP17 block: 51; USP30 block: inactive; USP8 block: inactive; UCHL1 block: inactive; USP7 inh: inactive; USP10 inh: inactive

How did O=C(Nc1nc2c(s1)CN(C(=O)c1ccco1)CC2)C1CCCO1 (configuration not stated) do in these assays?
USP17 block: inactive; USP30 block: inactive; USP8 block: inactive; UCHL1 block: inactive; USP7 inh: inactive; USP10 inh: inactive

How did Cc1ccc(NC(=O)N2CCC3(CC2)N=C(c2ccccc2)C(=O)N3)cc1C do in these assays?
USP17 block: 37.1; USP30 block: inactive; USP8 block: inactive; UCHL1 block: inactive; USP7 inh: inactive; USP10 inh: inactive

Results for O=C(CCCCn1c(=O)c2ccccc2n(CC(=O)NCCC2=CCCCC2)c1=O)NCc1ccco1 ?
USP17 block: inactive; USP30 block: inactive; USP8 block: 41.8; UCHL1 block: inactive; USP7 inh: inactive; USP10 inh: inactive

How did COc1ccc(NC(=O)Nc2cccc(-c3nnc(-c4ccccc4)o3)c2)cc1OC do in these assays?
USP17 block: inactive; USP30 block: 51.0; USP8 block: inactive; UCHL1 block: inactive; USP7 inh: inactive; USP10 inh: inactive

How did Cc1ccc(NC(=O)c2c(C)nc3sc(C(=O)Nc4ccc(F)cc4)c(N)c3c2-c2cccs2)c(C)c1 do in these assays?
USP17 block: inactive; USP8 block: inactive; UCHL1 block: inactive; USP7 inh: inactive; USP10 inh: inactive

How did COc1ccc(NC(=O)c2c(C)oc3nc[nH]c(=O)c23)cc1Cl do in these assays?
USP17 block: inactive; USP30 block: inactive; USP8 block: inactive; UCHL1 block: inactive; USP7 inh: inactive; USP10 inh: inactive

Results for Cc1ccc(S(=O)(=O)N2CCN(c3c(C)n(C)c(=O)n(C)c3=O)CC2)cc1C ?
USP17 block: inactive; USP30 block: 37.1; USP8 block: inactive; UCHL1 block: inactive; USP7 inh: inactive; USP10 inh: inactive

Results for COc1ccc2[nH]c3c(=O)n(Cc4cccnc4)cnc3c2c1 ?
USP17 block: 45.1; USP30 block: inactive; USP8 block: inactive; UCHL1 block: inactive; USP7 inh: inactive; USP10 inh: inactive

What do the screens show for `O=C(CSc1nnc(-c2cccnc2)o1)Nc1cccc(Cl)c1`?
USP17 block: 33; USP30 block: inactive; USP8 block: inactive; UCHL1 block: inactive; USP7 inh: inactive; USP10 inh: inactive

Results for CC1(C)Oc2ccc(C#N)cc2[C@H](N2CCCC2=O)[C@H]1O ?
USP17 block: inactive; USP30 block: inactive; USP8 block: inactive; UCHL1 block: inactive; USP7 inh: inactive; USP10 inh: inactive

How did COC(=O)c1nn(-c2ccc(Cl)cc2)c(=O)cc1Sc1ccc(C)cc1 do in these assays?
USP17 block: inactive; USP30 block: inactive; USP8 block: 52.9; UCHL1 block: inactive; USP7 inh: inactive; USP10 inh: inactive

Results for COc1ccc(NC(=O)c2c(NC(=O)Cc3ccccc3)sc3c2CCC(C)C3)cc1 (configuration not stated) ?
USP17 block: inactive; USP30 block: inactive; USP8 block: inactive; UCHL1 block: inactive; USP7 inh: inactive; USP10 inh: inactive

What do the screens show for `Cc1ccc(S(=O)(=O)c2c[nH]c3cc(F)ccc3c2=O)cc1F`?
USP17 block: inactive; USP30 block: inactive; USP8 block: 68.8; UCHL1 block: inactive; USP7 inh: inactive; USP10 inh: inactive

How did CCCN1C(=O)CCc2cc(NC(=O)c3ccccc3)ccc21 do in these assays?
USP17 block: inactive; USP30 block: inactive; USP8 block: inactive; UCHL1 block: inactive; USP7 inh: inactive; USP10 inh: inactive

How did O=C(Cn1c(=O)n(CC2CCC(C(=O)NC3CCCC3)CC2)c(=O)c2ccccc21)NCCC1=CCCCC1 (configuration not stated) do in these assays?
USP17 block: 49.9; USP30 block: 40.2; USP8 block: inactive; UCHL1 block: inactive; USP7 inh: inactive; USP10 inh: 34.2

Results for CC(=O)N1CCN(C(=O)CCC2CCCN(c3cc(NC4CC4)ncn3)C2)CC1 (configuration not stated) ?
USP17 block: inactive; USP30 block: inactive; USP8 block: inactive; UCHL1 block: inactive; USP7 inh: inactive; USP10 inh: inactive

How did O=C1CC(C(=O)Nc2cccc(C(F)(F)F)c2)c2c(nc(N3CCCCC3)[nH]c2=O)N1 (configuration not stated) do in these assays?
USP17 block: inactive; USP30 block: inactive; USP8 block: inactive; UCHL1 block: inactive; USP7 inh: inactive; USP10 inh: inactive

Screening data from PubChem.
